Reference: PubChem BioAssay AID1159580 (chemical genetic matrix, 2015)
Among all 5,500 compounds or so, about 2,000 (36%) were called active. Roughly 18% stayed inconclusive and do not appear here. Cut-off read from the data, not from the text of the source: active = normalized growth mostly below about 0.91 (no sharp cut-off); inconclusive = no clear call, values can overlap the other calls; inactive = mostly above about 0.92. This is one part of the list.

Assay: chemical genetic growth profiling, strain panel (AID 1159580);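 note: tested at 20 µM; growth read once vehicle control cultures reached saturation at 30 °C; 1 = growth at the plate median or of vehicle wells; lower values mean less growth of the strain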
Details: S. cerevisiae deletion strains, growth OD
[1] = locus YBR021W, strain FUR4, hits give low values
[2] = locus YBR229C, strain ROT2, hits give low values
[3] = locus YCL029C, strain bik1, hits give low values
[4] = locus YDL035C, strain GPR1, hits give low values
[5] = locus YDL074C, strain BRE1, hits give low values
[6] = locus YDL101C, strain DUN1, hits give low values
[7] = locus YDL134C, strain PPH21, hits give low values
[8] = locus YDL185W, strain tfp1, hits give low values
[9] = locus YDL192W, strain arf1, hits give low values
[10] = locus YDR101C, strain arx1, hits give low values
[11] = locus YDR162C, strain NBP2, hits give low values
[12] = locus YDR318W, strain mcm21, hits give low values
[13] = locus YDR388W, hits give low values
[14] = locus YDR502C, strain sam2, hits give low values
[15] = locus YEL061C, strain CIN8, hits give low values
[16] = locus YER110C, hits give low values
[17] = locus YER155C, strain BEM2, hits give low values
[18] = locus YER167W, strain BCK2, hits give low values
[19] = locus YGL078C, strain dbp3, hits give low values
[20] = locus YGL086W, strain mad1, hits give low values
[21] = locus YGL248W, strain PDE1, hits give low values
[22] = locus YGR078C, strain PAC10, hits give low values
[23] = locus YGR135W, strain pre9, hits give low values
[24] = locus YGR252W, strain gcn5, hits give low values
[25] = locus YHR030C, strain SLT2, hits give low values
[26] = locus YHR079C, strain IRE1 (second series), hits give low values
[27] = locus YHR094C, strain hxt1, hits give low values
[28] = locus YHR129C, strain ARP1, hits give low values
[29] = locus YHR200W, strain rpn10, hits give low values
[30] = locus YIL066C, strain RNR3, hits give low values
[31] = locus YIL073C, strain SPO22, hits give low values
[32] = locus YIL125W, strain kgd1, hits give low values
[33] = locus YIR030C, strain dcg1, hits give low values
[34] = locus YJL095W, strain BCK1, hits give low values
[35] = locus YJL134W, strain LCB3, hits give low values
[36] = locus YJL168C, strain set2, hits give low values
[37] = locus YJL187C, strain SWE1 (second series), hits give low values
[38] = locus YJR043C, strain POL32, hits give low values
[39] = locus YKL009W, strain mrt4, hits give low values
[40] = locus YKL068W, hits give low values
[41] = locus YKL085W, strain MDH1 (second series), hits give low values
[42] = locus YKL085W, strain MDH1, hits give low values
[43] = locus YKR001C, strain vps1, hits give low values
[44] = locus YLR039C, strain RIC1, hits give low values
[45] = locus YLR058C, strain SHM2, hits give low values
[46] = locus YLR102C, strain apc9, hits give low values
[47] = locus YLR268W, strain sec22, hits give low values
[48] = locus YLR330W, strain CHS5, hits give low values
[49] = locus YLR342W, strain FKS1 (second series), hits give low values
[50] = locus YLR371W, strain rom2, hits give low values
[51] = locus YLR418C, strain cdc73, hits give low values
[52] = locus YML016C, strain PPZ1, hits give low values
[53] = locus YML032C, strain rad52, hits give low values
[54] = locus YML124C, strain tub3, hits give low values
[55] = locus YMR078C, strain ctf18, hits give low values
[56] = locus YMR223W, strain ubp8, hits give low values
[57] = locus YMR263W, strain SAP30, hits give low values
[58] = locus YMR307W, strain GAS1, hits give low values
[59] = locus YNL067W, strain RPL9B, hits give low values
[60] = locus YNL153C, strain GIM3, hits give low values
[61] = locus YNL233W, strain BNI4, hits give low values
[62] = locus YNL250W, strain rad50, hits give low values
[63] = locus YNL271C, strain bni1, hits give low values
[64] = locus YNL298W, strain CLA4, hits give low values
[65] = locus YNL307C, strain MCK1, hits give low values
[66] = locus YNR052C, strain pop2, hits give low values
[67] = locus YOL147C, strain pex11, hits give low values
[68] = locus YOR061W, strain CKA2, hits give low values
[69] = locus YOR069W, strain VPS5, hits give low values
[70] = locus YOR136W, strain idh2, hits give low values
[71] = locus YOR144C, strain elg1, hits give low values
[72] = locus YOR184W, strain ser1, hits give low values
[73] = locus YOR316C, strain cot1, hits give low values
[74] = locus YPL055C, strain LGE1, hits give low values
[75] = locus YPR119W, strain clb2, hits give low values
[76] = locus YPR141C, strain kar3, hits give low values
[77] = locus YPR163C, strain tif3, hits give low values
[78] = locus YPR167C, strain met16, hits give low values
[79] = strain wtn01, hits give low values
[80] = locus YNL322C, strain KRE1, hits give low values

Measured: normalized growth

Cc1cc(=O)c2c(o1)-c1c(cc(O)c(O)c1C(=O)O)OC2
inactive: [1] 0.96 | [2] 0.996 | [3] 1.03 | [4] 1 | [5] 0.984 | [6] 1 | [7] 1 | [8] 1.01 | [9] 1.01 | [10] 1.01 | locus YDR150W, strain NUM1, hits give low values 0.97 | [11] 0.987 | [12] 1.01 | [13] 1.01 | [14] 1.03 | [15] 1 | [16] 1.03 | [17] 1.01 | [18] 1.02 | [19] 1.02 | [20] 1.02 | [21] 0.996 | [22] 0.991 | [23] 1.02 | [24] 0.997 | [25] 1.01 | [26] 1.01 | [27] 1.02 | [28] 1.01 | [29] 1.03 | [30] 0.99 | [31] 1.05 | [32] 1.03 | [33] 1.02 | [34] 0.998 | [35] 1.01 | [36] 1.02 | [37] 1.02 | [38] 0.997 | [39] 1.03 | [40] 1.01 | [41] 1.01 | [42] 1.01 | [43] 1.02 | [44] 0.973 | [45] 1.01 | [46] 1.01 | locus YLR262C, strain YPT6, hits give low values 1.02 | [47] 1.02 | [48] 0.991 | [49] 0.966 | [50] 1.03 | [51] 1.05 | [52] 0.998 | [53] 1.01 | [54] 1.01 | [55] 1.02 | [56] 1.01 | [57] 1 | [58] 0.935 | [59] 0.987 | [60] 1 | [61] 1.02 | [62] 1.03 | [63] 1.02 | [64] 1.03 | [65] 1.02 | [66] 1.02 | locus YOL006C, strain TOP1, hits give low values 0.969 | locus YOL012C, strain htz1 0.545 | [67] 1.02 | [68] 1.01 | [69] 1 | [70] 1.03 | [71] 1.01 | [72] 1.03 | [73] 1.01 | [74] 1.01 | [75] 1.01 | [76] 1.02 | [77] 1.01 | [78] 1.03 | [79] 1.02

Cc1cc(=O)c2c(O)c3c(cc2o1)OC(C)(C)CC3
inactive: locus YAL013W, strain DEP1, hits give low values 1.01 | [1] 1.07 | [2] 1 | [3] 0.967 | [4] 1.02 | [5] 1.03 | [6] 0.989 | [7] 0.981 | [8] 0.938 | [9] 0.965 | [10] 0.975 | [11] 1.01 | [12] 0.954 | [13] 0.966 | [14] 0.971 | [15] 1 | [16] 0.967 | [17] 0.995 | [18] 0.998 | [19] 0.951 | [20] 0.983 | [21] 1 | [22] 0.998 | [23] 0.923 | [24] 0.931 | [25] 0.992 | [26] 0.962 | [27] 0.975 | [28] 0.993 | [29] 0.968 | [30] 1.01 | [31] 0.899 | [32] 0.978 | [33] 0.949 | [34] 0.972 | [35] 1 | [36] 0.969 | [37] 0.973 | [39] 0.992 | [40] 0.976 | [41] 1 | [42] 1 | locus YKL190W, strain CNB1, hits give low values 1 | [43] 0.96 | [44] 1.01 | [45] 0.994 | [46] 0.975 | [47] 0.989 | [48] 0.988 | [49] 1.08 | [50] 0.95 | [51] 0.972 | [52] 1.01 | [53] 0.963 | [54] 0.971 | [55] 0.951 | [56] 0.959 | [57] 0.973 | [58] 1.21 | [59] 0.97 | locus YNL128W, strain TEP1, hits give low values 1 | [60] 0.973 | [61] 1.02 | [62] 0.967 | [63] 0.965 | [64] 0.961 | [65] 0.982 | [80] 0.995 | [66] 0.949 | locus YOL012C, strain htz1 0.959 | [67] 0.967 | [68] 1 | [69] 0.997 | [70] 0.997 | [71] 0.973 | [72] 1 | [73] 0.964 | [74] 1.05 | [75] 0.956 | [76] 0.946 | [77] 0.98 | [78] 0.949 | [79] 1

Cc1cc(=O)c2c(O)c3c(cc2o1)OCC(C)CC3 (stereo not given)
active: [9] 0.848 | [10] 0.896 | [12] 0.858 | [13] 0.909 | [14] 0.858 | [16] 0.893 | [17] 0.849 | [20] 0.846 | [21] 0.881 | [22] 0.8 | [23] 0.806 | [24] 0.689 | [26] 0.925 | [29] 0.868 | [32] 0.924 | [33] 0.912 | [36] 0.914 | [40] 0.921 | [43] 0.797 | [44] 0.673 | [50] 0.821 | [51] 0.591 | [53] 0.881 | [54] 0.91 | [55] 0.899 | [56] 0.879 | [58] 0.588 | [60] 0.704 | [61] 0.826 | [65] 0.719 | [80] 0.923 | [67] 0.887 | [70] 0.915 | [71] 0.91 | [72] 0.725 | [73] 0.918 | [75] 0.914 | [77] 0.855 | [78] 0.868 | [79] 0.897
inactive: [1] 0.993 | [2] 0.981 | [3] 0.912 | [4] 0.954 | [5] 0.818 | [6] 0.898 | [8] 0.915 | [11] 0.885 | [18] 0.961 | [19] 0.936 | [27] 0.926 | [28] 0.926 | [30] 0.941 | [31] 0.796 | [34] 0.815 | [35] 0.969 | [37] 0.908 | [38] 0.966 | [39] 0.897 | [41] 0.942 | [42] 0.942 | [45] 0.926 | [46] 0.928 | [47] 0.914 | [52] 0.976 | [59] 0.919 | [62] 0.902 | [63] 0.922 | [64] 0.929 | [66] 0.932 | locus YOL012C, strain htz1 1.02 | [68] 0.98 | [69] 0.96 | [76] 0.918
